Data reported in the supplement of paper PMC4237247.

Each compound was assayed on HeLa (assay: percent cells in G2/M phase; higher = more G2/M arrest). Details: 10 µM; 20 h; hit class: G2/M-phase inhibitor.
Method: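 HTS of 79,827 drug-like compounds at 10 uM. HeLa cells in 384-well plates were treated for 20 h, fixed, stained with Vybrant DyeCycle Green and scanned on an Acumen eX3 cytometer to give per-well cell cycle profiles. Only G2/M hits (>=67% G2/M) are listed.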
In the case of `CN1Cc2c(ccc3c2OCO3)[C@@H]2[C@H]1c1cc3c(cc1C[C@@H]2O)OCO3` [Chelidonine monohydrate (+)], the “percent cells in G2/M phase” value was 72%.
